Assay outcomes from PubChem BioAssay.
Rows were chosen to be rich in hits. Some 19% of all compounds tested hit in one or more screens of this group.
TDP1 cell noCPT – qHTS for Inhibitors of human tyrosyl-DNA phosphodiesterase 1 (TDP1): qHTS in cells in absence of CPT. 15% of 420,000 active. DT40 Tdp1-/- hTDP1 cells, no CPT, ATP luminescence, 48 h. AID 686978, 2013. Potency, µM (highest dose often 46.2 µM), inactives show at the top dose activity change, negative = growth inhibition, usual class: inhibitors; note: potency is the fitted concentration of half-maximal effect; nearly all actives have a fitted effect of over 55% in size
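Seeded 400 DT40-hTDP1 cells/well (vehicle DMSO, no 20 nM CPT); pinned compounds; ≥48 hr at 37 °C; CellTiter-Glo luminescence as viability measure.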
TDP1 cell CPT – growth inhibition of DT40 Tdp1-/-;hTDP1 cells with camptothecin (screen for TDP1 inhibitors). chicken DT40 Tdp1-/-;hTDP1 cells + 20 nM CPT, ATP luminescence, 48 h. Potency, µM (highest dose often 46.2 µM), without a hit: at the top dose activity change, negative = growth inhibition, hits mostly inhibitors. 12% of 420,000 active. AID 686979; note: potency is the fitted concentration of half-maximal effect; nearly all actives have a fitted effect of over 55% in size
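Cell growth measured by CellTiter-Glo luminescence after a minimum 48 h, 37 C compound exposure with 20 nM CPT in Tdp1-knockout DT40 cells stably expressing hTDP1, seeded 400/well; qHTS titration format.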
HT1080 IDH1KD tx – HT-1080 IDH1 knockdown cell toxicity (counter line). HT-1080 IDH1 knockdown viability, ATP luminescence, 48 h. Potency, µM (doses to about 46.1 µM), inactives show top-dose activity, negative = toxicity, hits mostly cytotoxic. 2% of 360,000 active. AID 686971;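 note: potency is the fitted concentration of half-maximal effect; 0% = DMSO wells and -100% = cell-free medium wells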
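CellTiter-Glo luminescence after 48 h compound exposure at 37 degrees C of IDH1-knockdown HT-1080 cells in 5% FBS RPMI. %Activity scaled between DMSO wells and cell-free media wells, with curves fitted and assigned curve classes.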
IL1B secr inh – blocks inflammasome-driven IL-1 beta release | activity change, % at 57.5 µM | 4.7% of 360,000 active | AID 743279 | THP-1 LPS/ATP IL-1B secretion, AlphaLISA, 16 h; stronger effect = lower value; in the data active = activity change below about -50%; inconclusive = mostly about -30% to -49%
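Secreted IL-1B measured by AlphaLISA bead assay after 16 h compound exposure of THP-1 cells; compounds (final up to 57.5 uM) added 1 h before LPS (250 ng/mL) and ATP (1.25 mM) stimulation; lower signal means less secretion.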
HT1080-NT tox – kills 2HG-producing HT-1080-NT fibrosarcoma cells; AID 686970; Potency, µM (doses to about 46.1 µM), for inactives: at the top dose activity, negative = less viability, most hits filed as cytotoxic; 1.6% of 360,000 active; HT-1080-NT fibrosarcoma viability, CellTiter-Glo ATP luminescence, 48 h;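 note: NT is the 2HG producing partner of a matched IDH1 knockdown line; potency is the fitted concentration of half-maximal effect; 0% = DMSO-treated cells and -100% = media-only wells without cells; nearly all actives have a fitted effect of over 55% in size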
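750 cells/well, RPMI + 5% FBS; 2 h settle, compound pin-transfer, 48 h at 37 degrees C. CellTiter-Glo 10 min RT, luminescence. Normalized to DMSO and media-only wells.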
* hit, by the source's call; ? = inconclusive; . = no result shown; [ ] = dose if it differs, or a comment. Unless noted, calls come from the whole dose curve; as a rule, active = well fitted curve in the direction sought with a large enough effect; inconclusive = small, poorly fitted or top-dose-only effect, or another doubt; inactive = no such curve, though single readings can be large; an effect the other way counts as inactive or inconclusive. Unless noted, % is set by controls: 0 for no effect and ±100 for the full control effect.

SMILES	TDP1 cell noCPT	TDP1 cell CPT	HT1080 IDH1KD tx	IL1B secr inh	HT1080-NT tox
COc1ccc(NC(=O)C2Cc3c(-c4cccc(NC(C)=O)c4)ccnc3O2)cn1 (centres undefined)	1.8µM*	2.6µM*	?	60	?
CCc1ccc(N2C(=O)CN(Cc3cccs3)C2=S)cc1	-1%	0%	-28%	-1	-4%
CCCCCn1c(C(C)NC(=O)c2ccccc2)nc2ccccc21 (centres undefined)	-33%	?	.	.	.
O=C(Nc1ccc(-n2cccn2)cc1)C1CCCCN1Cc1cccc2c1OCO2 (centres undefined)	4.6µM*	6.5µM*	?	28	?
COC(=O)[C@@]12CCCCN1[C@H](c1ccc(-c3cccc(Cl)c3)c(OC)c1)[C@H]1C(=O)N(C)C(=O)[C@H]12	?	18µM*	5%	-4	3%
COc1ccccc1-c1cnc(C(O)c2cccc(C)c2C)[nH]1 (centres undefined)	16µM*	15µM*	2%	21	-23%
S=C(N/N=C/c1ccc(Cl)c(Cl)c1)Nc1ccccc1Cl	?	23µM*	8.2µM*	-17	15µM*
O=C(c1ccco1)N1CCN(c2ccc(N3CCCCC3)nn2)CC1	-2%	10%	15%	4	13%
Nc1nc2ccc(Cl)cc2cc1C(=O)NCc1ccc(Oc2ccccc2)cc1	1.3µM*	0.65µM*	?	95	-20%
CCCS(=O)(=O)N1CCCC(C(=O)c2ccccc2OC)C1 (centres undefined)	12%	-1%	8%	13	14%
CN(C)C(=S)N=c1ssc(=S)n1Cc1cccnc1	2.6µM*	1.8µM*	-14%	10	-9%
COc1cc(OC)c(N(C)C(=O)c2cn(C3CCCC3)c(=O)c3c2c2ccccc2n3C)cc1Cl	8.2µM*	10µM*	.	.	.
COc1ccc(CN2C[C@H](Cc3ccccc3)[C@@H](CC(=O)Nc3ccccc3)C2=O)cc1	16µM*	22µM*	-8%	6	-25%
COc1ccc(/C=C/C(=O)OCC(=O)c2ccc3c(c2)NC(=O)CO3)cc1	-14%	?	19%	4	10%
CC1(C)CC(=O)C2=C(C1)NC(Nc1nc3ccccc3o1)=NC2c1ccccc1 (centres undefined)	2.8µM*	2.8µM*	.	.	.
O=C(Nc1nnc(-c2ccccc2Cl)o1)c1ccco1	?	?	?	-1	8.9µM*
CC(=O)c1ccc(NC(=O)CSc2nc3nn(-c4ccccc4)c(=O)c-3c3n2CCCCC3)cc1	16µM*	26µM*	-1%	0	0%
CCN1CCN(c2cc(C)c3cc(NC(=O)Cc4ccc(OC)c(OC)c4)ccc3n2)CC1	-15%	-18%	-16%	-28	-17%
O=C(c1ccc(Cl)c(S(=O)(=O)N2CCCC2)c1)N1CCN(c2ccccc2)CC1	?	18µM*	0%	10	-13%
Cn1cnnc1SC1c2cccc3cccc(c23)C1NS(=O)(=O)c1ccccc1 (centres undefined)	-4%	5%	-2%	-13	-5%
Cc1cc(Cl)ccc1OCC(=O)N(Cc1ccco1)Cc1ccccc1F	16µM*	?	.	.	.
CCCC12CN3CC(C)(CN(C1)C3c1ccc(CC)cc1)C2=O (centres undefined)	4.6µM*	?	.	.	.
CC(=NNC(=S)N1CCN(C2CCCCCC2)CC1)c1ccccn1	0.037µM*	0.065µM*	?	-98*	21µM*
N/C(Cc1ccc(Cl)cc1Cl)=N\OC(=O)Cc1ccccc1	-27%	-25%	-3%	0	-6%
Cc1ccc(CNC(=O)CCS(=O)(=O)c2ccc3c(c2)CC(C)N3C(=O)C2CC2)cc1 (centres undefined)	5.8µM*	7.3µM*	-24%	20	-13%
SMILES	TDP1 cell noCPT	TDP1 cell CPT	HT1080 IDH1KD tx	IL1B secr inh	HT1080-NT tox
COc1ccc(OC)c(C(=O)NC(CC(N)=O)c2ccc(N3CCN(c4ccccn4)CC3)c([N+](=O)[O-])c2)c1 (centres undefined)	?	-16%	4%	-1	14%
NC(=O)CC(NC(=O)Cc1cccc2ccccc12)c1ccc(N2CCC(Cc3ccccc3)CC2)c([N+](=O)[O-])c1 (centres undefined)	?	-29%	-16%	0	-2%
O=C(N/N=C/c1ccco1)c1cc(-c2ccccc2)n[nH]1	?	?	10%	-3	25%
CCN1CCN(Cc2ccc(NC(=O)c3ccc(C)c(NC(=O)c4ccc5n[nH]nc5c4)c3)cc2C(F)(F)F)CC1	-1%	-1%	-7%	-7	-3%
COC(=O)c1c(C)[nH]c(C(=O)COC(=O)CCc2ccc(OC)c(OC)c2)c1C	?	-3%	0%	19	11%
O=C(Cc1ccccc1)c1ccc(O)cc1O	-25%	-11%	1%	0	0%
C=CCn1c(N/N=C/c2ccc(O)cc2)nc2ccccc2c1=O	15µM*	-37%	1%	17	6%
CCOC(=O)C1=CCC(c2cccs2)N(S(=O)(=O)c2ccc(C)cc2)C1 (centres undefined)	?	?	?	11	?
Cc1noc(C)c1C(=O)N1CCC2(CCCN(C(c3ccccc3)c3ccccc3)C2)CC1	23µM*	?	.	.	.
CCOc1ccc(Oc2ccccc2NC(=O)CSCC(=O)Nc2cc(C)on2)cc1	13µM*	23µM*	?	5	?
CCc1cccc2c(C(=O)COC(=O)/C=C/c3ccc(O)c(OC)c3)c[nH]c12	18µM*	?	?	?	-13%
CCOc1ccc(NC(=O)C(=O)NCC(c2cccnc2)N2CCc3ccccc32)cc1 (centres undefined)	3.7µM*	4.1µM*	.	.	.
COC(=O)C1=C(C(=O)OC)[C@@H]2N(Cc3ccccc3)c3ccccc3[C@@]23C[C@@H](C(=O)OC)N(C(=O)c2ccc(Br)cc2)C3=N1	18µM*	?	?	8	-18%
Cc1ccc(C2CC(c3cccc(Br)c3)Nc3nnnn32)cc1 (centres undefined)	-19%	-26%	?	-7	-13%
CC(=O)c1cccc(NC(=O)COc2ccccc2)c1	8%	?	2%	-15	5%
O=C(c1cccn1-c1nnc(N2CCCC2)s1)N1CCN(c2ccccc2)CC1	-19%	?	.	.	.
CCNc1nc(SCC(=O)Nc2ccc(Cl)c(Cl)c2)nc(N2CCOCC2)n1	18µM*	?	?	-59*	?
O=C(NCCc1ccc(Cl)cc1)C1CCCO1 (centres undefined)	-9%	8%	3%	-1	24%
CCC1CN(CC(=O)NCc2cc(C)n(C)n2)Cc2cc(OC)ccc2O1 (centres undefined)	-3%	18%[9.04 µM]	.	.	.
O=C(O)c1cc(NS(=O)(=O)c2ccc(N3CCCCC3)c([N+](=O)[O-])c2)cc(C(=O)O)c1	-11%	-23%	8%	-6	-3%
